# PubChem BioAssay AID1159580 (chemical genetic matrix, 2015)
# “And” between values parts separate entries of the source, which are not always exact repeats. Equal values may be shown once. About 2,000 (36%) of roughly 5,500 compounds were called active. Not shown: some 18% with an inconclusive outcome. The list shows a part of the results. Unmarked numbers belong to inactive results. No stated cut-off is given here; in the data, active means normalized growth mostly below about 0.91 (no sharp cut-off); inconclusive means no clear call, values can overlap the other calls; inactive means mostly above about 0.92.
# Test: chemical genetic growth profiling, strain panel (AID 1159580);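 further: tested at 20 µM; growth read once vehicle control cultures reached saturation at 30 °C; 1 = growth at the plate median or of vehicle wells; lower values mean less growth of the strain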
# Settings: S. cerevisiae deletion strains, growth OD
smiles,measurement,setting,value
CCCCCCCCCc1ccc(O)cc1,normalized growth,"locus YAL013W, strain DEP1, active compounds read low",0.118 (active)
same,normalized growth,"locus YAL021C, strain ccr4, active compounds read low",0.0845 (active)
same,normalized growth,"locus YAL026C, strain drs2, active compounds read low",0.0626 (active)
same,normalized growth,"locus YAL030W, strain snc1, active compounds read low",0.0571 (active)
same,normalized growth,"locus YBL061C, strain skt5, active compounds read low",0.0594 (active)
same,normalized growth,"locus YBR009C, strain hhf1, active compounds read low",0.0563 (active)
same,normalized growth,"locus YBR021W, strain FUR4, active compounds read low",0.215 (active)
same,normalized growth,"locus YBR023C, strain chs3, active compounds read low",0.0626 (active)
same,normalized growth,"locus YBR171W, strain sec66, active compounds read low",0.0781 (active)
same,normalized growth,"locus YBR229C, strain ROT2, active compounds read low",0.144 (active)
same,normalized growth,"locus YBR231C, strain swc5, active compounds read low",0.0635 (active)
same,normalized growth,"locus YBR279W, strain paf1, active compounds read low",0.066 (active)
same,normalized growth,"locus YCL011C, strain gbp2, active compounds read low",0.0546 (active)
same,normalized growth,"locus YCL016C, strain dcc1, active compounds read low",0.0648 (active)
same,normalized growth,"locus YCL029C, strain bik1, active compounds read low",0.617 (active)
same,normalized growth,"locus YCL061C, strain MRC1, active compounds read low",0.0666 (active)
same,normalized growth,"locus YCL069W, strain vba3, active compounds read low",0.0655 (active)
same,normalized growth,"locus YCR088W, strain abp1, active compounds read low",0.0637 (active)
same,normalized growth,"locus YDL005C, strain med2, active compounds read low",0.0719 (active)
same,normalized growth,"locus YDL035C, strain GPR1, active compounds read low",0.0859 (active)
same,normalized growth,"locus YDL040C, strain nat1, active compounds read low",0.0822 (active)
same,normalized growth,"locus YDL074C, strain BRE1, active compounds read low",0.0981 (active)
same,normalized growth,"locus YDL101C, strain DUN1, active compounds read low",0.1 (active)
same,normalized growth,"locus YDL134C, strain PPH21, active compounds read low",0.0971 (active)
same,normalized growth,"locus YDL185W, strain tfp1, active compounds read low",0.929
same,normalized growth,"locus YDL192W, strain arf1, active compounds read low",0.411 (active)
same,normalized growth,"locus YDR001C, strain nth1, active compounds read low",0.0685 (active)
same,normalized growth,"locus YDR069C, strain doa4, active compounds read low",0.115 (active)
same,normalized growth,"locus YDR101C, strain arx1, active compounds read low",0.721 (active)
same,normalized growth,"locus YDR137W, strain rgp1, active compounds read low",0.101 (active)
same,normalized growth,"locus YDR150W, strain NUM1, active compounds read low",0.529 (active)
same,normalized growth,"locus YDR159W, strain sac3, active compounds read low",0.0748 (active)
same,normalized growth,"locus YDR162C, strain NBP2, active compounds read low",0.102 (active)
same,normalized growth,"locus YDR195W, strain ref2",0.0909 (active)
same,normalized growth,"locus YDR297W, strain sur2, active compounds read low",0.0579 (active)
same,normalized growth,"locus YDR318W, strain mcm21, active compounds read low",0.58 (active)
same,normalized growth,"locus YDR334W, strain swr1, active compounds read low",0.0683 (active)
same,normalized growth,"locus YDR335W, strain msn5, active compounds read low",0.06 (active)
same,normalized growth,"locus YDR388W, active compounds read low",0.678 (active)
same,normalized growth,"locus YDR392W, strain spt3, active compounds read low",0.0671 (active)
same,normalized growth,"locus YDR502C, strain sam2, active compounds read low",0.8 (active)
same,normalized growth,"locus YEL003W, strain gim4, active compounds read low",0.0581 (active)
same,normalized growth,"locus YEL037C, strain rad23, active compounds read low",0.0885 (active)
same,normalized growth,"locus YEL061C, strain CIN8 (second series), active compounds read low",0.059 (active)
same,normalized growth,"locus YEL061C, strain CIN8, active compounds read low",0.131 (active)
same,normalized growth,"locus YER015W, strain faa2, active compounds read low",0.0639 (active)
same,normalized growth,"locus YER016W, strain bim1, active compounds read low",0.0583 (active)
same,normalized growth,"locus YER110C, active compounds read low",0.603 (active)
same,normalized growth,"locus YER111C, strain swi4, active compounds read low",0.0713 (active)
same,normalized growth,"locus YER155C, strain BEM2 (second series), active compounds read low",0.504 (active)
same,normalized growth,"locus YER155C, strain BEM2, active compounds read low",0.101 (active)
same,normalized growth,"locus YER167W, strain BCK2, active compounds read low",0.117 (active)
same,normalized growth,"locus YFR010W, strain ubp6, active compounds read low",0.0798 (active)
same,normalized growth,"locus YGL078C, strain dbp3, active compounds read low",0.885 (active)
same,normalized growth,"locus YGL086W, strain mad1, active compounds read low",0.697 (active)
same,normalized growth,"locus YGL167C, strain pmr1, active compounds read low",0.0729 (active)
same,normalized growth,"locus YGL173C, strain kem1, active compounds read low",0.0956 (active)
same,normalized growth,"locus YGL227W, strain vid30, active compounds read low",0.0725 (active)
same,normalized growth,"locus YGL240W, strain doc1, active compounds read low",0.157 (active)
same,normalized growth,"locus YGL248W, strain PDE1, active compounds read low",0.181 (active)
same,normalized growth,"locus YGL253W, strain hxk2, active compounds read low",0.0662 (active)
same,normalized growth,"locus YGR078C, strain PAC10, active compounds read low",0.174 (active)
same,normalized growth,"locus YGR135W, strain pre9, active compounds read low",0.842 (active)
same,normalized growth,"locus YGR229C, strain SMI1, active compounds read low",0.0784 (active)
same,normalized growth,"locus YGR252W, strain gcn5, active compounds read low",0.518 (active)
same,normalized growth,"locus YHR013C, strain ard1, active compounds read low",0.102 (active)
same,normalized growth,"locus YHR027C, strain rpn1, active compounds read low",0.0645 (active)
same,normalized growth,"locus YHR030C, strain SLT2, active compounds read low",0.0665 (active) and 0.09 (active)
same,normalized growth,"locus YHR079C, strain IRE1 (second series), active compounds read low",0.488 (active)
same,normalized growth,"locus YHR079C, strain IRE1, active compounds read low",0.107 (active)
same,normalized growth,"locus YHR094C, strain hxt1, active compounds read low",0.87 (active)
same,normalized growth,"locus YHR129C, strain ARP1, active compounds read low",0.173 (active)
same,normalized growth,"locus YHR142W, strain chs7, active compounds read low",0.064 (active)
same,normalized growth,"locus YHR200W, strain rpn10, active compounds read low",0.577 (active)
same,normalized growth,"locus YIL066C, strain RNR3, active compounds read low",0.116 (active)
same,normalized growth,"locus YIL073C, strain SPO22, active compounds read low",0.182 (active)
same,normalized growth,"locus YIL125W, strain kgd1, active compounds read low",0.405 (active)
same,normalized growth,"locus YIR030C, strain dcg1, active compounds read low",0.762 (active)
same,normalized growth,"locus YJL092W, strain hpr5, active compounds read low",0.0838 (active)
same,normalized growth,"locus YJL095W, strain BCK1 (second series), active compounds read low",0.0552 (active)
same,normalized growth,"locus YJL095W, strain BCK1, active compounds read low",0.0671 (active) and 0.102 (active)
same,normalized growth,"locus YJL115W, strain asf1, active compounds read low",0.113 (active)
same,normalized growth,"locus YJL129C, strain trk1, active compounds read low",0.0774 (active)
same,normalized growth,"locus YJL134W, strain LCB3, active compounds read low",0.308 (active)
same,normalized growth,"locus YJL154C, strain vps35, active compounds read low",0.0618 (active)
same,normalized growth,"locus YJL164C, strain tpk1, active compounds read low",0.0542 (active)
same,normalized growth,"locus YJL166W, strain qcr8, active compounds read low",0.057 (active)
same,normalized growth,"locus YJL168C, strain set2, active compounds read low",0.992
same,normalized growth,"locus YJL187C, strain SWE1 (second series), active compounds read low",0.193 (active)
same,normalized growth,"locus YJL187C, strain SWE1, active compounds read low",0.06 (active)
same,normalized growth,"locus YJR043C, strain POL32, active compounds read low",0.107 (active)
same,normalized growth,"locus YJR066W, strain TOR1, active compounds read low",-0.000468 (active)
